Experimental findings from PubChem BioAssay AID1508600 (Functional Genomics Laboratory (NCATS/FGL), 2020) are described below.

Among all 53,000 sequences or so, about 3,700 (7%) were called active.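 The calls were made as follows: active = gene knockdowns whose robust z-score for IL-1 alpha signal is at least 2 or at most -2, so actives lie on both sides; inactive = the rest.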 Only a selection was taken, and actives are over-represented in it overall.

A short description of the test: Components of the Cytosolic LPS Sensing Pathway: Gene Identification via Genome-wide siRNA Screen.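 Also: robust z of the log signal after scaling to non-targeting control siRNA wells of the plate.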 The note with it: RAW264.7 macrophages, IL-1a HTRF, actives lie on both sides, screened at 100 nM (by protocol), cells primed 5 h with Pam3CSK4 first. In short, it runs like this:
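Supernatant IL-1a by HTRF from RAW264.7 cells primed with Pam3CSK4 (5 hours) and transfected with LipidA (24 hour) after 48h siRNA knockdown at 100 nM; cell viability checked with CellTiter-Glo.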
In general terms: In TR-FRET formats the signal depends on donor and acceptor labels being close together.
Regarding GGAUCUCUUUUUUCACAUGTT against Kcne2, the z-score was 0.605 (inactive). For CCUCGUCGAGUGGAAAAUUTT against Pxylp1 the value was -0.574 (inactive); for GGAAGAGGACACAUUAGGCTT against Gtsf1l, 0.11 (inactive). Next, GGACAGACUGAAUGAGCAGTT against Faf2: 2.24 (active); GGUCAAAGAGUUCUGUGAATT against Ppp2r1a: -0.79 (inactive); GGAAUCUGCUAUGCUUAAATT against Rdh16f2: -1.84 (inactive). For GGUGUCAGCGAAAAGCAGUTT against Ring1 the value was -2.2 (active). Turning to GACCCUUUUCACCAAGACATT against Tecr, the z-score was 0.989 (inactive). Next, GGGUAUAGGGAUGGUGAAUTT against Ppil1: 0.834 (inactive); GGACCAUGUGGACUUUAGCTT against Sema7a: -0.522 (inactive). Next, GGAAGAAGCAGCAAGAAGATT against Ttc39b: -2.16 (active); CCUAGUAACUAUCUACCUCTT against Sval3: 0.232 (inactive). For GGUCCUGAAGAAGAUUGCATT against Hmox1 the value was -0.72 (inactive); for CCUAUGUCACUAAGGCACGTT against Nudt13, 0.482 (inactive). Consider GGCAAGUUUGCUAUAACCUTT against Jmy, for which the z-score is -2.57 (active). For the sequence GCGAUCACUUUUCAAGUUUTT against Rnf139, the z-score was 0.0177 (inactive). Next, CCAGUGUUGGUAACAAUAUTT against Stat4: 0.0489 (inactive). Turning to CCAUUAGCAAUGUGCUUCUTT against Unc13a, the z-score is 0.268 (inactive).

GGCCAUUUCUAUGAAAUUATT against Olfr1016: the z-score is -2 (active). For “GGAGAAAUUUCUGAGAAGATT against Slc51a” the value was -1.24 (inactive). Next, GGCAAAAUCCCAUACGAAATT against Itk: 0.0298 (inactive). For the sequence GGAAUGUAACUGAAAGACUTT against Myo1c, the z-score was 0.486 (inactive). As to CCAAAGGUAUGCAGUAUGATT against Cdh4, the z-score is 0.131 (inactive). Take GGCCUAUCUUCUUUACAUATT against Ctbs: the z-score was 0.348 (inactive). CCGAAUCUGUCGUCAAGGUTT against Trem3: the z-score was 0.552 (inactive).

Turning to GGCAGCAGCAAGUUUCUUCTT against Rbm38, the z-score was -2.31 (active). Regarding GGGAGCAUCAAACAACAAUTT against Tbr1, the z-score is 0.742 (inactive). As to GGAUCAAAGGAAGAAGGGCTT against Zbtb24, the z-score is -0.00585 (inactive). Next, GCGUGAUUGACAACUGGUUTT against Cphx1: 0.236 (inactive). On to GGUUCUGGUUGAUAGAGAUTT against 4931428L18Rik, for which the z-score is 0.373 (inactive). For the sequence GGGUUAAUCCCUAUCUCUUTT against Tfe3, the z-score was 0.419 (inactive). As to GGAUUUAUUUGCCAACACUTT against Actbl2, the z-score was -2.28 (active). For GGCGACGAAGUCACCUAUATT against Carhsp1 the value was -0.0404 (inactive); for GGAACUUCCCUAUAGUGAATT against Hdac3, -1.52 (inactive); for “GGUUGUUUCACCAAUAGUUTT against Idi1”, -0.454 (inactive).

As to GGAAUUGUCAGGUCUUGAATT against Tmem174, the z-score is -0.311 (inactive).

GCCAGUUAUGAGCAACACCTT against Slc46a1: the z-score was -2.14 (active). Next, GGUGGACAGGAGAAAGGAATT against Npy6r: -0.578 (inactive); GGUUUUAGGACACCUGGUUTT against Gys1: 2.13 (active).

GGCCAUCUCCUUCAACUAUTT against Ugt2a1: the z-score is 1.24 (inactive). Consider CCUAUUGAAAAGCCAAACUTT against Lypd11, for which the z-score is -0.651 (inactive). For GGGCUCCAAUUUGCUACCATT against Grp the value was 0.342 (inactive).

Take CCAAUUUUGUCAUAGGACATT against Plbd1: the z-score is -0.107 (inactive). Regarding GGAUGUUAAAGCAAGUGUATT against Olfr1153, the z-score was 0.169 (inactive). On to CGGUAUCACGGUUAUCCUUTT against Olfr215, for which the z-score is 0.932 (inactive). As for GCUCACACUCUUCAUUAUCTT against Olfr1408, the z-score was -2.91 (active). For GGACUUUCUGAGUAAGAAUTT against Coa8 the value was -0.873 (inactive). On to GCAACGACUCUAAUGACUUTT against Slc38a1, for which the z-score was -0.515 (inactive). Next, GGUGUUAGCGAAAUGCUCATT against Prl7b1: -0.875 (inactive); GGGAUCAAUGUCAUCCUUUTT against Nif3l1: -0.442 (inactive); GGAACUGUGUGUCUUCUCCTT against Kcns3: -1.78 (inactive). For GGUGUGGCUGUUCUGAUGATT against Olfr771 the value was 0.322 (inactive); for GCAGGAAUUCUUGAAUUAUTT against Ly75, 2.66 (active); for CCAGUCAUCAUGCUACACGTT against Slc19a3, 0.473 (inactive). With GGACCCAAUAAAACUUCCGTT against Ttc36, the z-score is 1.13 (inactive).

For GGAGAACACAGGUGGACUUTT against Ppy, the z-score was 0.125 (inactive). Next, GGUUCUAGACAAUUACCUGTT against Clic1: 2.43 (active).

On to CCGCCGAUCUACUAGUGGUTT against Slc6a2, for which the z-score was 0.46 (inactive). Next, GGUGGAACUCGUCAAUAGCTT against Vat1: 0.269 (inactive); UGAUGCUAAGACUGAACCATT against Olfr541: -1.14 (inactive).

In the case of GGAAUACAUCGAGUAUCUCTT against Xab2, the z-score was -1.43 (inactive).

Take GGCUAUAGGUUUCUGGGAATT against Fzd6: the z-score is 4.94 (active). As for GGUUCAGAAGUUUGGGAGATT against Mrpl48, the z-score is 0.615 (inactive). As to GGAAGAAGAAGGUGUAACCTT against Defb39, the z-score is 0.567 (inactive). Next, GCCUGCCUACGAGAUCAACTT against Mgp: -0.0804 (inactive). Consider CCAGCAAAUAUCCUAGUAATT against Cdk19, for which the z-score is 0.111 (inactive).

Consider GGAAUGGGAUUACACCUACTT against Mymk, for which the z-score is 2.67 (active). Next, GGAGACAGUUCAGAAGUGGTT against Glp2r: 0.0837 (inactive); GGAUGCCUGAGUGCUACAUTT against Lsm4: -0.837 (inactive); GGAAAUUACUUUGAUACUCTT against Rfx3: 1.5 (inactive). For ACGAUAUGUUGACCUUGGCTT against Cyp2c67 the value was -0.274 (inactive). Next, GCCAGGAUAUGGAUAUGCATT against 1520401A03Rik: -2.06 (active); GGAAUCAUGCUGAAAGAGATT against Apom: -0.123 (inactive). In the case of GGAACCAAUCUGUCUCUCCTT against Cbfb, the z-score is -2.07 (active). Regarding GCAUCAGUAGAAACCCACATT against Tmigd3, the z-score was 0.872 (inactive). For the sequence GGUAGAAUGUGUGAUACCCTT against Rogdi, the z-score was 0.205 (inactive). CGGAUCGGUGCGAGAAUAATT against Gpatch3: the z-score is 0.61 (inactive).

Turning to GGAUGAGAAGAAAGAAGAUTT against Srrt, the z-score was -1.36 (inactive). For GCUUGCACUGGACUCAACUTT against Pax4 the value was -2.76 (active); for GCCACGAGUUCUUUGAAGCTT against Ubxn6, -0.15 (inactive).

In the case of GGAUAAUGGUUUAAAACUCTT against Bmt2, the z-score is -1.34 (inactive). For GCCACUAUUGAAGCUUGCCTT against Olfr1209 the value was 1.32 (inactive); for GGAGAACAUCAAGAACAAUTT against Ap2m1, 2.08 (active). For GCUGUUUUGAGGAGCCUUCTT against Zfp410 the value was -0.962 (inactive); for CGGCUCUUCAAUAGAGCCUTT against Olfr123, -0.265 (inactive); for GGCAGUAUGAGAGGUAUUUTT against Entpd7, 0.345 (inactive). Turning to GGCUUUCAAGAGCAAUCCCTT against Man2b2, the z-score was -2.21 (active). As for CCAUUCGAUACCUCGUGCATT against Dhps, the z-score is -0.249 (inactive).

Turning to GGUCUACGUUAUUAUUACCTT against Etv2, the z-score was -0.537 (inactive).

As for GGUCAAUCUUUGGAGUAUUTT against Stk39, the z-score was -0.129 (inactive). Next, GGAAAACUUUCAAAGAGAUTT against Mc4r: 0.24 (inactive). For GGCCUUUAAGAGUUUCCAUTT against A230052G05Rik the value was 2.1 (active); for GCGGAGGAGUUUUCUUCGATT against Susd4, 0.93 (inactive); for GCCAUUAAGAUCGCUUACUTT against Selenop, -0.432 (inactive). For GGGCCAAACCCAGAACUAUTT against Sema4g, the z-score is 1.5 (inactive).

On to CGGAGUGUACCAUCUACACTT against Agpat4, for which the z-score was 0.193 (inactive). Next, GGAGACACUGAAUGUGACATT against Ttyh1: -2.03 (active); GGAUGCUUGUGGACCUGUGTT against Olfr1123: 1.14 (inactive). Next, CCAUCAAGAUCUCUCAGUATT against A630091E08Rik: -1.25 (inactive); GGUUGUGCAAGAGUAUGAATT against Nphs2: 0.316 (inactive); GUUGGUAGAUUCAGUUUUCTT against Vmn1r89: 1.88 (inactive). For GGCUGUCGUCAUUGAAGGATT against Ankrd27 the value was -0.771 (inactive). As for GGAGAUUGUUGACCUGGUCTT against Tuba3b, the z-score was 2.03 (active). For AAGGUCGUUUACAUGAACATT against Fbxw20 the value was 1.19 (inactive); for GGAAACAACCAUCGAGGUUTT against Cyp4x1, -0.31 (inactive); for GGUCUGCUGUUGAUCGUUCTT against Sct, 1.72 (inactive). Turning to GGACAGGAAGGUCAUCCCUTT against Sntb2, the z-score was -0.568 (inactive). For UACUCGUAUUCUUAAUUGCTT against Acsl1 the value was -0.272 (inactive).
